# Assay outcomes as filed in PubChem BioAssay.
# miR-21 reporter: qHTS Assay for Modulators of miRNAs and/orActivators of miR-21. HeLa miR-21 FLuc reporter, luciferase, 48 h. Potency, µM (titrated, usually from 38.3 µM), without a hit: top-dose activity change, positive = activation, usual class: activators. 340,000 tested, under 10 active;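 further: % of control where 0% means no effect; miR-21 action dims this reporter so a rising signal means less miR-21 action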
#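 HeLa cells stably expressing CMV-driven firefly luciferase with a downstream miR-21 binding sequence, endogenously expressing miR-21, were treated with titrations (up to about 40uM final) for 48 hours at 37 degree Celsius. Luciferase luminescence was read after lysis.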
# B2AR arrestin: qHTS assay of beta-arrestin-biased ligands of beta2-adrenergic receptor; Potency, µM (highest dose often 46.1 µM), for the others: top-dose activation, most hits filed as activators; AID 492947, 2010; Beta-2 adrenergic receptor (Homo sapiens), P07550; 0.02% of 330,000 active; beta-arrestin recruitment to beta2AR, cell-based reporter;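 further: potency means the concentration at half of the fitted maximal effect; 0% = DMSO controls and full agonism = EC100 isoproterenol or metaproterenol; nearly all actives have a fitted effect of over 65% in size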
# uPA surface inh: qHTS for Inhibitors of Cell Surface uPA Generation | cell surface uPA generation assay, qHTS | Potency, µM (top dose mostly 38.3 µM), for inactives: top-dose activity change, negative = inhibition, hits mostly inhibitors | 0.31% of 330,000 active | AID 540303, 2011; active means well fitted inhibition curve with a large enough effect; inconclusive means small, poorly fitted or top-dose-only effect; inactive means no such curve, though single readings can be large or run the other way; tested in mouse RAW 264.7 cells; further: potency means the concentration at half of the fitted maximal effect; on the % scale 0 is the no-effect control and ±100 the full control effect; nearly all actives have a fitted effect of over 55% in size
# FBPA coupling cs: qHTS Assay for Inhibitors of Fructose-1,6-bisphosphate Aldolase from Giardia Lamblia: Coupling assay counterscreen; activity change, negative = inhibition, % at 58.2 µM, hits read low; 0.67% of 290,000 active; AID 2472, 2010; coupling enzyme system counterscreen, AmpLite Red fluorescence; in the data active means activity change below about -30%; further: on the % scale 0 is the no-effect control and ±100 the full control effect
#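 Counterscreen of the coupled detection system alone, without aldolase: glyceraldehyde-3-phosphate coupling enzymes plus AmpLite Red readout. Compounds at 57.5 uM final, 10 min RT preincubation, 20 min RT reaction, fluorescence 525/598 nm.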
# Giardia killer: Small Molecules that selectively kill Giardia lamblia: qHTS; Giardia lamblia trophozoite viability; activity change, % at 7.66 µM, hits read low; AID 540267, 2011; 0.15% of 340,000 active; in the data active means activity change below about -80%; inconclusive means between about -30% and that limit;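 further: parasites exposed to compound for two days anaerobically before the ATP read; on the % scale 0 is the no-effect control and ±100 the full control effect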
#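 ATP-content bioluminescence gauges trophozoite survival. Cells (100/well) receive compound and incubate anaerobically for 48 hrs at 37 deg C; detection reagent follows for 15-30 min at room temperature.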
# GALK inh: qHTS Assay for Inhibitors of Human Galactokinase (GALK). P51570. Purified GALK, Kinase-Glo residual ATP luminescence. Potency, µM (series often up to 57.5 µM), for the others: at the highest dose activity change, negative = inhibition, usual class: inhibitors. 0.007% of 270,000 active. AID 1868, 2009; further: potency means the concentration at half of the fitted maximal effect; on the % scale 0 is the no-effect control and ±100 the full control effect
# Target sequence (P51570 whole entry, looked up): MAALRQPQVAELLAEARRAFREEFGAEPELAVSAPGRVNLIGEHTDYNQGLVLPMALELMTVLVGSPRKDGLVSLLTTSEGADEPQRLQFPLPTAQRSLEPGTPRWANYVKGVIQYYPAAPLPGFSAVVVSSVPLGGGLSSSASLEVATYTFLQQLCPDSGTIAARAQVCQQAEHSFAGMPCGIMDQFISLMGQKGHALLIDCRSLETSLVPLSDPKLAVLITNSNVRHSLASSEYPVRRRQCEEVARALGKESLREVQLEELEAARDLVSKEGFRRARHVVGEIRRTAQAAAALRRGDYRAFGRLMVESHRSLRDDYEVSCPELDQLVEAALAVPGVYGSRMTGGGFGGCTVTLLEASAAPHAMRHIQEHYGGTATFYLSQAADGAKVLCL
#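 Luminescence from leftover ATP (Ultra-Glo luciferase/luciferin) served as read-out after a 1 h room-temperature reaction of 5 nM GALK with 35 uM ATP and 100 uM galactose.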
# * hit, by the source's call; u = inconclusive; x = not tested or not shown; ! = not active in a repeat. Only some compounds are listed: those with a hit (about 0.92% of all), similar ones and a draw of the others. Unless noted, the call rests on the fitted dose curve; in most records, active means well fitted curve in the direction sought with a large enough effect; inconclusive means small, poorly fitted or top-dose-only effect, or another doubt; inactive means no such curve, though single readings can be large; an effect the other way counts as inactive or inconclusive.
SMILES,miR-21 reporter,B2AR arrestin,uPA surface inh,FBPA coupling cs,Giardia killer,GALK inh
Cc1oc2c(c1C(=O)c1ccccc1)C(=O)C(=O)c1ccccc1-2,u,0%,-11%,-78*,-1,-9%
O=c1cc(-c2ccccc2)[nH]c2ccc(F)cc12,7%,-1%,0.4µM*,1,10,x
Cc1cc(N2CCN(C)CC2)nc2ccc(NC(=S)N3CCN(c4ccc(Cl)cc4)CC3)cc12,-21%,-1%,6%,-28,u,1%
Cc1ccc(C(C)C)c(OCCCn2c(=O)oc3ccc(C)cc32)c1,-2%,x,x,x,x,x
Cc1ccc(C(=O)CCS(=O)(=O)c2ccc(F)cc2)cc1,u,3%,11µM*,5,10,-6%
Cc1c(C(=O)Nc2cccc(Cl)c2)oc2ccc(S(=O)(=O)N(C)C3CCCCC3)cc12,19%,x,x,x,x,x
Cc1ccc(CNC(=O)C2CCCN(Cc3nc(-c4cccc(C)c4)oc3C)C2)cc1 (stereo unspecified),1%,x,x,x,x,x
CCN(CC)CCCN1C=C2C(=O)C(C)(OC(=O)CCC(=O)OC)C(=O)C=C2C=C1C1CC1 (stereo unspecified),x,x,5%,-39*,4,x
Cc1nn(-c2ccccn2)c(N)c1N=O,-4%,-1%,-8%,0,-6,11%
O=C(NCc1cccs1)c1ccc(Cn2c(SCc3ccccc3)nc3cccnc32)cc1,-1%,x,x,x,x,x
CCOc1ccc2nc(NC(=O)CS(=O)(=O)c3ccc(Cl)cc3)sc2c1,26%,x,x,x,x,x
Cc1ccc(Oc2nc3ccccn3c(=O)c2/C=C(\C#N)c2nc3ccccc3s2)c(C)c1,1%,x,x,x,x,x
O=c1c2ccccc2sn1-c1ccc(Cl)c(S(=O)(=O)N2CCOCC2)c1,x,x,x,x,-6,x
c1ccc2[nH]c(NCCCc3cnc[nH]3)nc2c1,x,x,x,1,x,x
O=[N+]([O-])c1ccc(/C=[N+](\[O-])[C@@H]2CCCC[C@@H]2/[N+]([O-])=C/c2ccc([N+](=O)[O-])o2)o1,21%,4%,-4%,-13,-82*,-2%
COc1ccc(N=Cc2c(O)ccc3ccccc23)cc1,10%,0%,-5%,-23,9,0%
N#C/C(=C/c1ccc(N2CCCCCC2)o1)c1ccc(F)cc1,x,x,-15%,x,-1,x
COc1ccc(OC)c(NC(=O)c2nc(S(=O)(=O)Cc3ccc(F)cc3)ncc2Cl)c1,12µM*,x,x,x,x,x
Cc1ccc(CSc2nc3ccncc3[nH]2)cc1,29%,0%,-99%,0,-90*,3%
COCCCNC(=O)CCC(=O)N1Cc2ccccc2Oc2ncccc21,0%,x,x,x,x,x
O=C(C1=C(c2ccccc2)C(=O)c2ccccc2C1=O)c1ccccc1,30%,-1%,u,-62*,u,x
Cc1cnc(NC(=O)CSc2ccc(Cl)cc2)s1,-14%,0%,5%,2,19,1%
COc1ccccc1NC(=S)Nc1cccc2cnccc12,1%,0%,0%,-19,-20,1%
COC(=O)CCC(=O)OC1(C)C(=O)C=C2C=C(C3CC3)N(CC(C)C)C=C2C1=O (stereo unspecified),6%,0%,x,-45*,x,-1%
CCCN(Cc1ccc(N(CC)CC)cc1)CC1CC1,-1%,0%,8%,1,0,-2%
SMILES,miR-21 reporter,B2AR arrestin,uPA surface inh,FBPA coupling cs,Giardia killer,GALK inh
CC1(OC(=O)C2CCCC2)C(=O)C=C2C=C(c3ccsc3)N(C3CCCC3)C=C2C1=O (stereo unspecified),1%,0%,9%,-32*!,-22,-1%
Cc1cc(N2CCN(C)CC2)nc2ccc(NC(=S)N3CCN(c4cccc(Cl)c4)CC3)cc12,3%,0%,3%,2,-81*,-1%
CC1=C(C(=O)Nc2ccccc2)C(c2ccccc2[N+](=O)[O-])NC(=O)N1 (stereo unspecified),-27%,0%,20%,-4,3,-2%
CC1(C)CC2CC(C)(CN2S(=O)(=O)c2cccc(C(N)=O)c2)C1 (stereo unspecified),x,-4%,15%,x,u,x
O=C1OC(CN(Cc2ccccc2)Cc2ccccc2)CN1N=Cc1ccc([N+](=O)[O-])o1 (stereo unspecified),x,x,6%,x,-94*,x
CC(C)OCCCN1C=C2C(=O)C(C)(OC(=O)C3CCCC3)C(=O)C=C2C=C1c1ccsc1 (stereo unspecified),x,x,x,-41*,x,x
CCC(=O)Nc1cccc(-c2ccc(N3CCC(C)CC3)nn2)c1,-30%,0%,u,2,-85*,3%
CCN1/C(=C/c2cc[n+](C)cc2)C=Cc2cc(C)ccc21,1%,-1%,-11%,-50*,4,2%
Cc1ccc(-c2cc(NC(=O)C(C)Oc3ccccc3F)on2)cc1 (stereo unspecified),-27%,x,x,x,x,x
CCOc1cccc(CNc2ccc(O)cc2)c1OCc1ccc(Cl)cc1,-4%,u,-1%,-51*,7,x
CC(C)(C)C(=O)[C@@H]1[C@@H]2C(=O)N(c3ccc4c(c3)OCCO4)C(=O)[C@@H]2C2c3ccccc3C=CN21 (stereo partly specified),-14%,0%,3%,-30*,3,-4%
N#CCCn1c(=O)c(-c2cccs2)nc2cnc(N3CCNCC3)nc21,x,x,x,-1,x,x
O=c1oc2ccccc2c(Nc2cc3ccccc3cc2O)c1[N+](=O)[O-],-14%,0%,-15%,-56*,-9,-2%
Cn1nc(-c2ccc(C(=O)NCCO)cc2)c2ccccc2c1=O,0%,5.6µM*,1%,0,-4,4%
CCOC(=O)CC(CC(C)=O)C(=O)OCC (stereo unspecified),x,x,x,0,x,x
CC(C)CCNC(=O)CC1Nc2c3ccccc3nc(=S)n2C1=O (stereo unspecified),-1%,0%,-6%,2,-3,1%
Cc1cccc2sc(N(Cc3cccnc3)C(=O)Cc3ccccc3)nc12,16%,x,x,x,x,x
O=C(Cn1ncc(Cl)c(Cl)c1=O)NC1CCCCC1,x,0%,10µM*,x,7,x
COC(=O)c1c(C)[nH]c(O)c1C=Nc1ccc(C#N)cc1,-23%,0%,0%,-36*,-9,-2%
COC(=O)C(c1ccc(OC)c(OC)c1)C1c2ccccc2C=C(C)N1C(=O)OC (stereo unspecified),x,x,x,-3,x,x
